# Most compounds without a hit are left out; they make up all but 0.39% or so of the library.
# Anesthetic bind – binds horse apoferritin like a general anesthetic; P02791; apoferritin/1-aminoanthracene competitive binding, fluorescence; Potency, µM (series often up to 77.5 µM), for inactives: top-dose activity change, negative = displacement, most hits filed as inhibitors; actives 0.074% (n = 350,000); further: potency means the concentration at half of the fitted maximal effect; on the % scale 0 is the no-effect control and ±100 the full control effect; nearly all actives have a fitted effect of over 20% in size
# Target sequence (P02791 2-175 limits assumed): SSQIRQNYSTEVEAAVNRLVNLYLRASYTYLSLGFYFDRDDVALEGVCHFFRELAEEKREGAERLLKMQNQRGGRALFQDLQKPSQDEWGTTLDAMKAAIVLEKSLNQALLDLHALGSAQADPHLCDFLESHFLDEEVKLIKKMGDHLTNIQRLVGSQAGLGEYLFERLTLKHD
#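 In PBS, apoferritin at 10 uM is loaded with 1-AMA from a 50% saturated solution. After 10 min of compound exposure at ambient temperature, reduced 535 nm fluorescence indicates probe displacement.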
# ERG-DNA inh – blocks human ERG Ets domain binding to DNA; P11308; fluorescence polarization, His-ERG Ets domain / labelled DNA; Potency, µM (doses to about 76.9 µM), for inactives: at the top dose FP activity, negative = inhibition, usual class: inhibitors; actives 0.028% (n = 370,000); AID 624246; active means well fitted inhibition curve with a large enough effect in the polarisation, with a control signal flat; inconclusive means small, poorly fitted or top-dose-only effect, or effect the other way, or a change in a side signal; inactive means no such curve, though single readings can be large or run the other way; the % refers to the polarisation;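 further: polarization taken with two DNA probes labelled with fluorescein and Texas red; potency means the concentration at half of the fitted maximal effect; % of control where 0% means no effect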
#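 His-tagged ERG Ets domain (1 uM in the protein solution; 300mM KCl, 50mM Tris-HCl, 1mM EDTA, 1mM DTT, pH 7.5) received compound, then a probe mix of 5 nM fluorescein-DNA and 100nM Texas-615-DNA. Fluorescence polarization was read for both dyes.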
# CCT modulator – cytosolic chaperonin activity modulation. purified chaperonin ATPase assay, HTRF ADP detection, 30 min. activity change, % (test concentration not listed), hits read low. actives 0.3% (n = 360,000). AID 651819; in the data active means activity change below about -30%; further: on the % scale 0 is the no-effect control and ±100 the full control effect
#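 TRiC (40 or 20 nM final, by batch activity) in 30 mM Tris pH 7.4, 100 mM KCl, 5 mM MgCl2, 1 mM DTT was treated with compound at 76 uM single dose, then 10 uM ATP, 30 min at 37 °C. ADP was read by HTRF Transcreener.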
# Mm-Cpn inhibitor – inhibitors of Methanococcus maripaludis chaperonin TRiC (MmCpn); AID 504842; actives 0.031% (n = 330,000); Potency, µM (highest dose often 76.9 µM), for the others: at the top dose activity, negative = inhibition, most hits filed as inhibitors; purified Mm-Cpn ATPase, ADP Transcreener TR-FRET; further: potency means the concentration at half of the fitted maximal effect; on the % scale 0 is the no-effect control and ±100 the full control effect; nearly all actives have a fitted effect of over 80% in size
#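 Eu-cryptate anti-ADP/ADP-d2 competition gives a ratio inversely related to ADP. Enzyme at 25 nM was pre-exposed to compound for 10 min, then given 10 uM ATP for 30 min, 37°C throughout.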
# The depositor's hits bear a star; ? = inconclusive; . = no result shown. Unless noted, the call rests on the fitted dose curve; in most records, active means well fitted curve in the direction sought with a large enough effect; inconclusive means small, poorly fitted or top-dose-only effect, or another doubt; inactive means no such curve, though single readings can be large; an effect the other way counts as inactive or inconclusive.
SMILES,Anesthetic bind,ERG-DNA inh,CCT modulator,Mm-Cpn inhibitor
N#Cc1c(NC(=O)C2CC(c3ccccc3O)=NO2)sc2c1CCC2 (configuration not stated),-12%,3%,1,0%
COc1ccc(-c2cnc(C)o2)cc1S(=O)(=O)Nc1ccc(C)c(F)c1,-10%,0%,.,.
C#Cc1ccc([C@H]2C=C(C(=O)NCc3nc4ccccc4[nH]3)O[C@@H](OCc3ccc(CO)cc3)C2)cc1,.,11%,-1,.
O=C(Nc1cccc(Cl)c1)OCC#CCCl,-7%,.,.,.
O=C(NCC(=O)N1CCCC1)c1ccc(Br)o1,-9%,-3%,1,-1%
CC1(C)CC(=O)C/C(=N\NC(=O)C2CC23CCC3)C1 (configuration not stated),-10%,-11%,1,50µM*
CC(=O)Nc1cccc(NC(=O)c2cccc(-c3ccc(O)cc3)c2)c1,4%,1%,-70*,4%
COc1ccccc1OCC(=O)N/N=C1\CCc2ccccc21,?,-3%,-34*,2%
CC(NC(=O)Cc1ccc(-c2ccccc2)cc1)c1ccccc1 (configuration not stated),-20%,-7%,-43*,-4%
O=C(CSc1ncc(-c2ccccc2)nn1)NCc1ccco1,-10%,.,-92*,-1%
Cc1ccc2c(C)c(C(=O)N(C)C(C)c3ccon3)oc2c1C (configuration not stated),-15%,32µM*,0,0%
O=C(Nc1ccccc1C(=O)NC(Cc1ccc(O)cc1)C(=O)O)c1ccccc1 (configuration not stated),-5%,4%,-36*,0%
COC(=O)c1sc(-c2cccs2)cc1NC(=O)/C=C/C(=O)O,3%,2%,-42*,?
CCc1nnc(N/N=C/c2cccs2)n1N,9%,-6%,-43*,0%
COc1ccc(NC(=O)c2cc(C(C)=O)n3ccccc23)cc1,-12%,-2%,.,.
CCN(CC)S(=O)(=O)c1ccc2c(c1)N(CC(=O)N1CCN(c3ccc(F)cc3)CC1)C(=O)CO2,-15%,-10%,.,-5%
CC1(C)CC(=O)c2c(noc2-c2ccccc2)C1,10µM*,2%,0,-2%
CCN1CCOC(=O)C1CC(=O)Nc1ccc(Br)cc1 (configuration not stated),-11%,3%,.,.
Cc1cccc2c1OCC/C2=N\NC(=O)COc1ccccc1,?,-3%,-32*,1%
Cc1ccc(OCC(=O)Nc2ccc(S(=O)(=O)Nc3cc(C)nc(C)n3)cc2)cc1,-11%,-4%,2,?
CC(=O)Nc1ccc(Oc2cc(N)cc([N+](=O)[O-])c2)cc1,-8%,-1%,-2,0%
CCOC(=O)c1cc(S(=O)(=O)Nc2ccc(C)cc2Cl)[nH]n1,-1%,0%,.,.
O=C(Cn1ncc2c3ccccc3n(Cc3ccccc3)c2c1=O)NCCCN1CCCC1,-4%,9%,-1,-5%
Cc1ccc(C(=O)O)cc1NC(=O)C1=CSCCO1,-9%,13%,-63*,-1%
CCOc1cc(CNc2ccc(N3CCCCC3)cc2)cc(Br)c1OCC(=O)NC(C)(C)C,?,1%,-1,-2%
SMILES,Anesthetic bind,ERG-DNA inh,CCT modulator,Mm-Cpn inhibitor
COc1ccc(OC(=O)c2ccc3nsnc3c2)cc1,-14%,0%,-48*,1%
Cc1ccc(NC(=O)c2cnn(-c3ccccc3)c2NC(=O)c2ccco2)cc1C,?,7%,-39*,0%
COc1ccc(C)cc1NC(=S)N1CC(C)OC(C)C1 (configuration not stated),-8%,-11%,-48*,-2%
COc1ccc(-c2c(-c3ccccc3OC)sc3ccccc23)cc1OC,54%,0%,2,35µM*
CCOc1ccc(NC(=O)CN(C)C(=O)CCCNC(=O)c2ccc(Cl)cc2)cc1OCC,.,.,-3,.
Cc1csc(=N)n1-c1ccc(Cl)cc1,11µM*,.,0,-2%
C=CCOc1c(Cl)cc(CNc2ccc(C)c(Cl)c2)cc1OC,93%,.,.,-1%
O=C(C1CCCN(Cc2ccc3c(c2)OCO3)C1)N1CCCC1 (configuration not stated),-2%,-8%,-34*,0%
O=C(COC(=O)/C=C/c1ccc(OC(F)F)cc1)NC(=O)NC1CCCCC1,.,-8%,-3,-2%
N#Cc1c(NC(=O)C2CC(c3ccccc3Cl)=NO2)sc2c1CCC2 (configuration not stated),-12%,-5%,-92*,1%

# Compound activity (PubChem)
